# Assay outcomes: PubChem, National Center for Advancing Translational Sciences (NCATS)
# A selection: hits, their analogues and other compounds. The true share with any hit is near 7.3%.
# FLuc modulator: counter-screen for miR-21 project: firefly luciferase inhibitors or activators. P08659. purified FLuc, Km substrates, luminescence inhibition. Potency, µM (titrated, usually from 57.5 µM), for the others: at the top dose activity change, negative = inhibition, hits mostly inhibitors. actives 6.9% (n = 360,000);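 also: plate controls were vehicle for no effect and reference inhibitor for full effect; nearly all actives have a fitted effect of over 55% in size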
# Target sequence (P08659 whole entry, looked up): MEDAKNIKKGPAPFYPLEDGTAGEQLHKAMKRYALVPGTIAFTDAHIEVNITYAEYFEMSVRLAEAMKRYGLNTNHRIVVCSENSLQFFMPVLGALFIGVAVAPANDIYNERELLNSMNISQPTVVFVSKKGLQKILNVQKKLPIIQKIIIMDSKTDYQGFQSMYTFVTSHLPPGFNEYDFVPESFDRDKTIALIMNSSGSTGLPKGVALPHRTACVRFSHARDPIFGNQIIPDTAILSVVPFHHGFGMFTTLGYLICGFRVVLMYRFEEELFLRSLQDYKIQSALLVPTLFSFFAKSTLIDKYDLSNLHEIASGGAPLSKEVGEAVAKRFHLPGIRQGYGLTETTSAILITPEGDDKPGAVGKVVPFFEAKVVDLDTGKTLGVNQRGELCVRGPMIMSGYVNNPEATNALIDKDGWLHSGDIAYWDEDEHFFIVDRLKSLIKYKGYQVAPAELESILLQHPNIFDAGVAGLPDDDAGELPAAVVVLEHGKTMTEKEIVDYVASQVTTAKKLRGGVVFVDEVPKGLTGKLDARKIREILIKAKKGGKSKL
#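 Biochemical qHTS of compounds, final roughly 60 µM downward over six points, against 10 nM purified firefly luciferase using Km concentrations of substrates (10 uM D-luciferin, 10 uM ATP) in Tris acetate pH 7.5 buffer; luminescence output.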
# KinaseGlo FLuc: Kinase-Glo luciferase inhibition (counter-screen). Kinase-Glo luciferase, ATP luminescence, 8 min. Potency, µM (doses to about 38.3 µM), for inactives: top-dose activity change, negative = inhibition, hits mostly inhibitors. actives 0.28% (n = 200,000); also: % is scaled to controls: 0 for no effect and ±100 for the full control effect; nearly all actives have a fitted effect of over 60% in size
#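 Light output from Kinase-Glo luciferase with luciferin and 10 uM ATP in 50 mM imidazole pH 7.2, KCl, MgCl2, Tween 20, BSA; compound pin-delivered, 8-min ambient incubation, then luminescence read.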
# Rab9 promoter act: activates the Rab9 promoter | Huh7 Rab9 promoter-luciferase reporter, luminescence, 24 h | Potency, µM (highest dose often 9.22 µM), inactives show top-dose activation, negative = inhibition, most hits filed as activators | actives 2.8% (n = 320,000); also: % of control where 0% means no effect; nearly all actives have a fitted effect of over 60% in size
#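 Quantitative HTS format; Huh7 Rab9-luciferase reporter cells (1500/well) receive compound 2 h post-plating, incubate 24 h at 37 °C, then get luciferase reagent for 10 min before luminescence reading.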
# SMN2 splice up: enhancers of SMN2 splice variant expression. HEK293 SMN2-luciferase splicing reporter, luminescence, 30-36 h. Potency, µM (top dose mostly 46.1 µM), inactives show at the highest dose activity change, positive = activation, usual class: activators. actives 2.8% (n = 210,000). AID 1458; also: % of control where 0% means no effect; nearly all actives have a fitted effect of over 55% in size
#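 HEK293 cells carry an SMN2 […]–luciferase reporter in which exon 7 inclusion puts luciferase in frame. Cells were plated 10-12 h before compound addition, then incubated 30-36 h at 37C. ONE-Glo luminescence was read; sodium butyrate at 4.5 mM final served as control.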
# ELG1 genotox: genotoxicity induction in ELG1-luciferase HEK293T cells; actives 1.3% (n = 330,000); HEK293T ELG1-luciferase reporter, luminescence, 16 h; Potency, µM (titrated, usually from 46 µM), without a hit: at the top dose activity change, positive = activation, hits mostly activators; AID 504466; also: % of control where 0% means no effect; nearly all actives have a fitted effect of over 60% in size
#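 Cells (2,000/well) expressing the ELG1-luciferase fusion are dosed by pin tool and kept 16 hr at 37 °C, 5% CO2. Signal comes from ONE-Glo luciferase reagent after 30 min at room temperature.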
# NPC1 promoter act: activators of NPC1 promoter | Huh7 NPC1 promoter luciferase reporter, 24 h | Potency, µM (series often up to 9.22 µM), for the others: at the highest dose activation, actives largely listed as activators | actives 2.4% (n = 320,000) | AID 485313; also: % of control where 0% means no effect; nearly all actives have a fitted effect of over 60% in size
#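 Luciferase expression driven by the NPC1 promoter was measured in stably transfected Huh7 cells after a 24 h compound incubation, using a luciferase reagent and a luminescence read.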
# * marks the source's active call; other numbers are inactive results; ? = inconclusive; . = no result shown. Calls follow the shape of the dose curve; as a rule, active = well fitted curve in the direction sought with a large enough effect; inconclusive = small, poorly fitted or top-dose-only effect, or another doubt; inactive = no such curve, though single readings can be large; an effect the other way counts as inactive or inconclusive. Potency is read from the fitted curve at half-maximal effect.
SMILES,FLuc modulator,KinaseGlo FLuc,Rab9 promoter act,SMN2 splice up,ELG1 genotox,NPC1 promoter act
COc1cc(OC)c(NC(=O)c2oc3ccc4c(c3c2C)C(=O)CC(C)(C)O4)cc1Cl,5.4µM*,.,.,.,.,.
Cc1cc(/C=C2\NC(=S)NC2=O)c(C)n1-c1cccnc1,9.5µM*,.,?,.,10%,21%
CC(C)C[C@H](NC(=O)c1nc[nH]c1C(=O)NCc1ccccc1)C(=O)OCc1ccccc1,-2%,.,0%,.,-7%,0%
COc1cccc(NC(=O)c2ccc3c(c2)C(=O)N(CC2CCCO2)C3=O)c1 (centres undefined),17µM*,.,0%,.,3%,3%
Cc1cc2nc(N3C(=O)CNC3=S)sc2cc1C,0.54µM*,-6%,0.45µM*,4µM*,18µM*,0.45µM*
CC(=O)Nc1ccc(C(=O)Nc2nc(-c3ccccn3)cs2)cc1,?,0%,-14%,11%,-9%,-5%
CCOC(=O)c1cc2c(C)n(-c3ccc(N(C)C)cc3)c(C)c2cc(C(=O)OCC)c1=O,1.7µM*,-1%,?,-23%,2%,29%
O=C(Nc1ccccc1)Nc1cccc(Cl)c1,9.5µM*,-3%,3.5µM*,15%,?,?
CCOC(=O)c1csc(NC(=O)c2cccs2)n1,13µM*,.,2.2µM*,.,?,2.2µM*
CC(C)Cc1nnc(NS(C)(=O)=O)s1,5%,-3%,5%,24%,-3%,0%
CCn1c2ccccc2c2cc(/C=N/NC(=O)c3ccccc3C)ccc21,?,-1%,-16%,-72%,?,-22%
COc1ccccc1N1CCN(C(=O)c2ccc(CN3CCc4ccccc4C3)cc2)CC1,2%,1%,0%,-6%,-8%,-5%
COc1ccc(/C=N/Nc2nc(C)nc(N)n2)cc1,17µM*,.,23%,.,12%,13%
Cc1cc(=O)oc2cc3c(cc12)OCCO3,-3%,1%,-4%,-15%,3%,-3%
O=C(NCc1cccs1)c1cc2c(s1)CCCC2,12µM*,-7%,?,11µM*,21µM*,?
CC(C)Oc1ccc(Br)cc1C(=O)N/N=C/c1c[nH]c2ccccc12,-21%,.,2%,.,-6%,-5%
CCN1C(=O)CC(N2CCC(Cc3ccccc3)CC2)C1=O (centres undefined),-1%,-1%,-6%,-2%,-3%,2%
O=C(O)C1C2C=CC(C2)C1C(=O)OCc1ccccc1 (centres undefined),4%,1%,-6%,17%,1%,-5%
O=C(CSc1nc(-c2ccccc2)nc2ccccc12)Nc1cccc(C(=O)O)c1,19µM*,2%,2%,8%,3%,-4%
COc1ccc([N+](=O)[O-])cc1NC(=O)c1cccnc1,2%,.,-1%,.,-1%,-1%
COc1ccc(CCC(=O)Nc2cccc(S(=O)(=O)N3CCCCCC3)c2)cc1,?,.,-1%,.,-6%,-5%
COc1cc(C(=O)Nc2cccc(-c3nc4ncccc4o3)c2C)cc(OC)c1OC,1%,-1%,-3%,-30%,-9%,-3%
O=[N+]([O-])c1ccc2c(c1)nc1n2CCN(c2ccccc2)C1,?,.,?,.,7%,21%
COC1=C(Nc2ccc(OC)cc2)C(=O)c2ccccc2C1=O,19µM*,-20%,?,?,4%,28%
O=C1CSC(=S)N1/N=C/c1ccc2c(c1)OCCO2,17µM*,.,-4%,.,0%,-4%
SMILES,FLuc modulator,KinaseGlo FLuc,Rab9 promoter act,SMN2 splice up,ELG1 genotox,NPC1 promoter act
Cc1nc([N+](=O)[O-])cn1CCC#N,-1%,.,-4%,.,-1%,-6%
Cc1ccc(-c2cc(C(=O)N3CCCc4ccccc43)c3ccccc3n2)cc1,3.4µM*,-11%,1%,-17%,?,9%
COc1ccc(/C=N/Nc2nonc2N)cc1OC,?,-7%,-6%,23%,0%,0%
O=C(c1ccc2oc(CCc3ccccc3)nc2c1)N1CCC(O)CC1,11µM*,.,1µM*,.,?,1.3µM*
C/C(N)=C(/C#N)C(=O)CSc1nnc(Nc2cccc(C)c2)s1,5.4µM*,2%,?,16µM*,?,?
CN1CCN(CCn2c(=S)[nH]c3ccccc3c2=O)CC1,1%,.,-3%,.,-2%,0%
CCC(C(=O)NCCc1ccc(OC)c(OC)c1)n1nc(C)c2sc3ccccc3c2c1=O (centres undefined),19µM*,.,.,.,.,.
O=C(Nc1ccc2nc(-c3ccc(Br)o3)[nH]c2c1)c1cccs1,4.3µM*,-4%,23%,-13%,-1%,0%
CCOc1ccc(NC(=O)Nc2cccs2)cc1,1.5µM*,-22%,1.4µM*,11µM*,4.6µM*,0.89µM*
Nc1ccc2nc(-c3cccnc3)[nH]c2c1,?,-20%,-1%,3%,5%,-2%
COc1ccc(C/C(C)=N/NC(=S)Nc2ccccc2F)cc1,15µM*,-9%,2.5µM*,-56%,8.2µM*,3.2µM*
Cc1ccc(OCC(O)CN2CCN(c3ccccn3)CC2)c(C)c1 (centres undefined),-10%,-4%,-11%,.,-1%,-1%
O=S(=O)(c1ccccc1)c1nnn2c1nc(NC1CCCCCC1)c1sccc12,0%,.,.,.,.,.
Cc1ccc(-c2nnc(/C=C/c3ccccc3)o2)cc1,17µM*,-3%,18%,18µM*,?,22%
Cc1onc(-c2ccccc2)c1C(=O)N/N=C/C(Br)=C/c1ccccc1,-4%,0%,-4%,-59%,?,2%
Cc1ccc(NC(=O)Cn2ncn3c(cc4ccccc43)c2=O)cc1C,-9%,.,.,-22%,.,.
CC(=O)c1ccc(N=Nc2ccc(C)cc2)cc1,0.95µM*,-9%,0.32µM*,1.3µM*,0.46µM*,0.32µM*
CCN1CCN(c2nnc(-c3ccccc3)c3ccccc23)CC1,-5%,.,0%,.,-3%,2%
Cc1c(C(=O)Nc2ccccc2[N+](=O)[O-])csc1-c1ccccc1,1.2µM*,.,2.8µM*,.,4.6µM*,3.2µM*
CC(=O)c1sc(NC(=O)c2ccc3c(c2)OCO3)nc1C,4.8µM*,.,3.5µM*,.,10µM*,2.5µM*
COc1ccc(OCc2cc(C(=O)N(C)Cc3nccn3C)no2)c2ccccc12,6%,.,0%,.,-5%,-3%
